Data: PubChem BioAssay (NCI)
This is part of a sample that, as a whole, favours compounds with a hit. Of some 83,000 tested, about 20% had one in any assay.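 Activity criterion: percent growth below 10, measured after cells in 96-well plates were exposed to a single compound concentration for 48 hours.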 Values without a mark were called inactive. Active and inactive are the calls of the source.

What was measured:
Test in all cases: NCI-60 one-dose screen, 48 h (100 = growth as untreated, 0 = no growth, -100 = all killed)
Conditions in all cases: 10 µM unless noted
NCI-H23 lung = test system: NCI-H23 lung
NCI-H226 lung = test system: NCI-H226 lung
NCI-H322M lung = test system: NCI-H322M lung
HOP-62 NSCLC = test system: HOP-62 NSCLC
NCI-H460 lung = test system: NCI-H460 lung
HOP-92 NSCLC = test system: HOP-92 NSCLC
NCI-H522 lung = test system: NCI-H522 lung
A549/ATCC NSCLC = test system: A549/ATCC NSCLC
786-0 renal = test system: 786-0 renal
COLO 205 colon = test system: COLO 205 colon
DU-145 prostate = test system: DU-145 prostate
K-562 leukemia = test system: K-562 leukemia
MALME-3M melanoma = test system: MALME-3M melanoma
MDA-MB-231 breast = test system: MDA-MB-231 breast
RXF 393 renal = test system: RXF 393 renal
SF-268 CNS = test system: SF-268 CNS
SF-295 CNS = test system: SF-295 CNS
SF-539 CNS = test system: SF-539 CNS
UACC-257 melanoma = test system: UACC-257 melanoma
M14 melanoma = test system: M14 melanoma

SMILES | growth (NCI-H23 lung) [%] | growth (NCI-H226 lung) [%] | growth (NCI-H322M lung) [%] | growth (HOP-62 NSCLC) [%] | growth (NCI-H460 lung) [%] | growth (HOP-92 NSCLC) [%] | growth (NCI-H522 lung) [%] | growth (A549/ATCC NSCLC) [%] | growth (786-0 renal) [%] | growth (COLO 205 colon) [%] | growth (DU-145 prostate) [%] | growth (K-562 leukemia) [%] | growth (MALME-3M melanoma) [%] | growth (MDA-MB-231 breast) [%] | growth (RXF 393 renal) [%] | growth (SF-268 CNS) [%] | growth (SF-295 CNS) [%] | growth (SF-539 CNS) [%] | growth (UACC-257 melanoma) | growth (M14 melanoma) [%]
CC1CN(CCO)CC(C)O1 (stereo not given) | 106 | 95.2 | 102 | 99.3 | 110 | 103 | 108 | 100 | 104 | 117 | 107 | 98.9 | 99.7 | 101 | 132 | 99.7 | 104 | 98.4 | 105% | 108
Nc1ncnc(Nc2ccc(C(F)(F)F)cc2)n1 | 100 | 103 | 102 | 103 | 106 | 76.7 | 98.5 | 93.6 | 97.7 | 108 | 107 | 98.9 | 105 | 102 | 113 | 101 | 101 | 107 | 95.5% | 103
CC(=O)OCC1CCC(COC(C)=O)CC1 (stereo not given) | 95.5 | 105 | 96.6 | 90.8 | 110 | 125 | 67.4 | 79.7 | 95.3 | 120 | 102 | 104 | 104 | 119 | 106 | 95.1 | 99 | 104 | 82.9% | 111
O=S(=O)(O)c1cccc2cccnc12 | 100 | 107 | 122 | 101 | 112 | 102 | 97.4 | 106 | 105 | 127 | 120 | 107 | 112 | 120 | 124 | 95.1 | 109 | 109 | 103% | 106
Cc1ccc2nc(-c3ccc(N=Cc4ccccc4O)cc3)sc2c1 | 84.4 | 70.7 | 82.8 | 77.9 | 104 | 78.1 | 61.3 | 71.9 | 77.5 | 140 | 96.8 | 84.8 | 90.3 | 62.2 | 83.4 | 97.7 | 109 | 89.3 | 78.8% | 78.4
COC1OC(COC(C)=O)C(OC(C)=O)C(OC(C)=O)C1OC(C)=O (stereo not given) | 98 | 91.1 | 101 | 97.9 | 115 | 92.8 | 71.9 | 91.5 | 98.8 | 98.7 | 111 | 102 | 96.9 | 90 | 114 | 101 | 90.1 | 98.4 | 85% | 104
Cc1ccc(Cc2ccc(C)cc2)cc1 | 106 | 100 | 98.3 | 98.1 | 111 | 97.5 | 95.3 | 102 | 96.1 | 107 | 107 | 101 | 86.9 | 123 | 99 | 106 | 101 | 106 | 93.3% | 99.6
CC(=O)c1ccc(C)cc1 | 104 | 102 | 90 | 107 | 106 | 88.3 | 103 | 114 | 120 | 116 | 114 | 114 | 90.8 | 114 | 97.6 | 107 | 109 | 114 | 92% | 107
Nc1ccccc1SC1CC(=O)N(c2ccc(Cl)c(Cl)c2)C1=O (stereo not given) | 104 | 106 | 128 | 96.6 | 117 | 101 | 117 | 99.9 | 93.9 | 127 | 113 | 122 | 177 | 94.4 | 130 | 97.6 | 127 | 83.1 | -6.15% (active) | 94.8
CCCCCCCCCCC(=O)CCCCCCCCCC | 102 | 103 | 109 | 92.3 | 102 | 148 | 96.7 | 98.4 | 99.1 | 107 | 111 | 103 | 99.1 | 119 | 113 | 108 | 93.7 | 98.1 | 101% | 99.9
ClCC(Cl)[C@@H]1CC2C=CC1C2 (stereo not given in full) | 102 | 91.7 | 108 | 109 | 113 | 99.7 | 99.6 | 89.1 | 94.4 | 127 | 113 | 105 | 102 | 96.8 | 105 | 108 | 91.3 | 110 | 105% | 112
CCOC(=O)CSCCC#N | 95.3 | 98.3 | 101 | 82.3 | 106 | 102 | 96.3 | 101 | 93.5 | 107 | 108 | 112 | 106 | 110 | 97.8 | 101 | 94.7 | 92.2 | 95.4% | 94.9
CC(=O)Nc1ccc(O)c(C)c1 | 99.8 | 95 | 100 | 98 | 104 | 100 | 93.5 | 88.1 | 105 | 109 | 109 | 98.6 | 98.8 | 96.9 | 116 | 100 | 105 | 100 | 87.8% | 100
Nc1nc(N)nc(N2CCCCC2)n1 | 107 | 103 | 94.4 | 104 | 103 | 96.6 | 100 | 104 | 102 | 108 | 107 | 105 | 96.3 | 96.5 | 105 | 107 | 113 | 97.6 | 101% | 111
COc1cc(C(=O)NC(=S)NCc2ccncc2)cc(OC)c1OC | 91.8 | 86.4 | 89.5 | 107 | 110 | 89.2 | 56.7 | 99 | 97.5 | 95.3 | 103 | 86.2 | 104 | 114 | 95.8 | 102 | 96.5 | 95.8 | 103% | 106
Cc1cc2nc(C)c(C)nc2cc1C | 93.7 | 84 | 118 | 92.5 | 101 | 63.8 | 95.6 | 101 | 103 | 98.7 | 115 | 119 | 109 | 101 | 109 | 109 | 89 | 104 | 97.8% | 108
